From PubChem BioAssay
Compounds with a hit are over-represented: about 7.3% of the library has one in this group of screens.
HCV inhibitor – blocks hepatitis C virus | Huh7.5.1 HCVcc-Cre infection, luciferase reporter, 44 h | Potency, µM (doses to about 41.8 µM), without a hit: at the highest dose activity change, negative = inhibition, hits mostly inhibitors | hit rate 3.4% among 340,000 | AID 651820; note: potency is the fitted concentration of half-maximal effect
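Reporter virus HCVcc-Cre (~0.5 moi) infects cells exposed to compound; seeding density 1,000 cells/well with 4 h settling beforehand. Luminescence, 15 sec read, taken 44 h post-infection following a 15 min RT substrate incubation.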
AmpC inh no detg – blocks E. coli AmpC beta-lactamase in detergent-free assay; P00811; AmpC nitrocefin hydrolysis, absorbance 480 nm, 0.0001% Triton; Potency, µM (top dose mostly 57.1 µM), without a hit: at the top dose activity change, negative = inhibition, actives largely listed as inhibitors; hit rate 0.52% among 330,000; AID 485341;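 note: potency is the fitted concentration of half-maximal effect; plate controls were no compound for no effect and no enzyme for full effect; nearly all actives have a fitted effect of over 20% in size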
Target sequence (P00811 whole entry, looked up): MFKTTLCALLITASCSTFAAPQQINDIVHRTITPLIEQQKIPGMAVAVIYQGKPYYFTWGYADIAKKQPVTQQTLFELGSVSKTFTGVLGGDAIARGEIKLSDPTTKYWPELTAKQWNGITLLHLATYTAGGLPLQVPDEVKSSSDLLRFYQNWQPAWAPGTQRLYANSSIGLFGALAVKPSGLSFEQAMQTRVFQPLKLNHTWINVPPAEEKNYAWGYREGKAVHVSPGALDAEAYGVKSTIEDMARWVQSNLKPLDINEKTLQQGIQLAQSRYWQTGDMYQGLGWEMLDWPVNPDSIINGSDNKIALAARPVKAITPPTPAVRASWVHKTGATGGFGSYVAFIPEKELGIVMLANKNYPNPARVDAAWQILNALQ
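20 mM phosphate pH 7.0 + 0.01% (detergent screen) or 0.0001% Triton X-100; 5.3 nM AmpC reagent; cpd preinc 15 min RT; nitrocefin (800 uM stock) to start; A480 q20 s × 4 min; Activity was normalised to no-enzyme and no-compound control wells.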
AmpC inh detg – AmpC beta-lactamase inhibition with detergent present | AmpC hydrolysis of nitrocefin, absorbance 480 nm, 0.01% Triton | hit rate 0.041% among 370,000 | Potency, µM (doses to about 114 µM), inactives show top-dose activity change, negative = inhibition, usual class: inhibitors | AID 485294 | P00811;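 note: potency is the fitted concentration of half-maximal effect; 0% = no-compound wells and -100% = no-enzyme wells; nearly all actives have a fitted effect of over 25% in size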
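20 mM phosphate pH 7.0 + 0.01% (detergent screen) or 0.0001% Triton X-100; 5.3 nM AmpC reagent; cpd preinc 15 min RT; nitrocefin (800 uM stock) to start; A480 q20 s × 4 min; Activity was normalised to no-enzyme and no-compound control wells.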
HCMV inh – human cytomegalovirus inhibition; activity change, negative = inhibition, % at 57.5 µM; HFF cells, HCMV-luciferase reporter, 72 h; stronger effect = lower value; AID 1259415; hit rate 4.5% among 410,000; in the data active = activity change below about -60%; inconclusive = no clear call, values can overlap the other calls; inactive = above about -39%
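Two compound doses tested in HFFs infected with HCMV-luciferase, MOI 1 PFU/cell, 72 h at 37C. Lysate luminescence read with OneGlo; data normalized against buffer-only and 10uM Salinomycin inhibitor controls.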
FMDV inh – foot and mouth disease virus antiviral activity; FMDV antiviral cell-based qHTS; Potency, µM (top dose mostly 57.9 µM), for inactives: at the top dose activity change, negative = inhibition, hits mostly inhibitors; hit rate 1.2% among 410,000; calls by dose curve; tested in HEK293T cells; note: read-out not given here; potency is the fitted concentration of half-maximal effect; nearly all actives have a fitted effect of over 45% in size
Active calls of the source: *; u = inconclusive; x = no result given; [ ] = remark or other dose. Unless noted, calls come from the whole dose curve; as a rule, active = well fitted curve in the direction sought with a large enough effect; inconclusive = small, poorly fitted or top-dose-only effect, or another doubt; inactive = no such curve, though single readings can be large; an effect the other way counts as inactive or inconclusive. Unless noted, % is set by controls: 0 for no effect and ±100 for the full control effect.

SMILES	HCV inhibitor	AmpC inh no detg	AmpC inh detg	HCMV inh	FMDV inh
COc1ccc(N2CCN(CCCn3c(=S)[nH]c4ccccc4c3=O)CC2)cc1	u	-21%	1%	-72*	1%
Cc1ccc(S(=O)(=O)N2CCC(=O)N(CCOC(=O)Nc3cccc(Cl)c3)CC2)cc1	u	179%	-7%	-64*	9%
O=C(NCc1cccnc1)c1cnn(-c2ncc3c(n2)-c2ccccc2CCC3)c1C1CC1	x	x	x	x	-14%
CN1c2ccccc2C2(C)CCCC3=Cc4cc([N+](=O)[O-])cc([N+](=O)[O-])c4OC312 (centres undefined)	2%	-14%	-6%	-60*	u
Cc1cccc(/C=N/NC(=O)c2ccc3c(c2)OCCO3)c1O	x	-28%	-1%	-98*	x
COc1ccc2ccc(=O)oc2c1CC(=O)C(C)C	4.5µM*	-10%	x	1	-10%
O=C(NCc1ccccc1)Nc1cccn(Cc2ccc(Cl)cc2)c1=O	-2%	-18%	0%	57	-15%
CCCc1nc2ccc(C)cn2c1Cc1ccccc1OC	x	x	x	8	-4%
C[n+]1ccn(CC(=O)c2cc(C(C)(C)C)c(O)c(C(C)(C)C)c2)c1	-15%	37%	-7%	-26	-8%
Cc1ccc(S(=O)(=O)CCC(=O)Nc2nc(-c3ccccn3)cs2)cc1	13µM*	-33%	-4%	u	u
O=C(c1cn(C2CCCN(Cc3cccc(Oc4ccccc4)c3)C2)nn1)N1CCCC1 (centres undefined)	x	x	x	x	1%
CN(Cc1ccccc1)c1nc(N)nc(Cl)c1C=O	4µM*	-9%	u	-29	u
CC(=O)/C(C#N)=C1\NC(=O)C(Cc2cc(Cl)ccc2Cl)S1 (centres undefined)	-8%	-47%	3%	-89*	9%
CN1CCN(c2oc(/C=C/c3ccc(F)cc3)nc2C#N)CC1	x	x	23%	-16	-12%
COc1cccc(/C=N/Nc2ncnc3c2ncn3Cc2ccccc2)c1O	u	-29%	-14%	-98*	-21%
CCOC(=O)C1CCCN(C(=O)Cn2sc3nc(C)cc(C)c3c2=O)C1 (centres undefined)	33%	14µM*	45µM*	x	-7%
CC(C)CCNC(=O)c1ccc(NC(=O)N2CCCCc3ccccc32)cc1	x	x	11%	5	-14%
Cc1ccc(-n2c(SCC(=O)Nc3ccc(Cl)cc3)nc(O)cc2=O)cc1	5%	7.1µM*	-5%	-17	1%
CC(=O)c1cccc(NS(=O)(=O)c2ccc(-c3cnc(C4CC4)o3)cc2)c1	u	-16%	-6%	-85*	-15%
COc1ccc(NS(=O)(=O)c2cccc(C(=O)N3CCN(S(=O)(=O)c4ccccc4)CC3)c2)cc1	10µM*	x	x	17	u
CCn1c(=O)c2sccc2n2c(CCC(=O)Nc3ccc(C(C)C)cc3)nnc12	x	x	1%	-8	-23%
Cc1ccccc1NC(=O)c1ccccc1NC(=O)Cc1cccc2ccccc12	17%	-11%	u	-2	-2%
Brc1cc2c(cc1/C=N/Nc1nc(N3CCCC3)nc(N3CCOCC3)n1)OCO2	2.8µM*	-44%	-13%	-14	u
CCc1cccc(NC(=O)c2nnn(Cc3ccc(SC)cc3)c2N)c1	x	x	u	22	23%
Cn1c(=N)n(CC(=O)c2ccc(Br)cc2)c2ccccc21	6.3µM*	x	x	27	-9%
SMILES	HCV inhibitor	AmpC inh no detg	AmpC inh detg	HCMV inh	FMDV inh
C=CCN(C(=O)CSc1nc2ccsc2c(=O)n1Cc1ccc(C(=O)O)cc1)c1ccccc1	x	x	x	2	-17%
COc1ccc(C2CC(c3ccccc3)=NN2C(=O)COC(=O)c2cccc(O)c2)cc1 (centres undefined)	u	-34%	x	-3	-4%
CCCC(=O)Nc1ccc(Sc2ccc([N+](=O)[O-])cc2)cc1	u	u	0%	-75*	u
COc1ccc(CN2CCCC(n3cc(C(=O)N4CCCCC4)nn3)C2)c(OC)c1C (centres undefined)	x	x	x	x	-4%
C[C@]12CCCC3=CC(=O)C=CC31OCC2 (some centres undefined)	x	x	x	0	x
COc1ccc(N(CC(O)Cn2nnc3ccccc32)S(=O)(=O)c2ccc(C)cc2)cc1 (centres undefined)	11%	-10%	-16%	-62*	x
COc1ccc(NC(=O)C2CCCN(C(=O)c3ccc(Cl)cc3)C2)cc1Cl (centres undefined)	u	-12%	2%	-73*	-11%
